Reference: ChEMBL document CHEMBL1201862, “PubChem BioAssay data set” (2004)
Out of some 310,000 compounds screened, about 11,000 (3.5%) were called active. About 8% were inconclusive and are not listed. The rule behind the calls is not given here. The entries come from a sample that favours actives as a whole.

target: Nuclear receptor ROR-gamma (Mus musculus) (UniProt P51450); experiment: VP16 counterscreen qHTS for inhibitors of ROR gamma transcriptional activity.; assay type: functional
Sequence (P51450 whole entry): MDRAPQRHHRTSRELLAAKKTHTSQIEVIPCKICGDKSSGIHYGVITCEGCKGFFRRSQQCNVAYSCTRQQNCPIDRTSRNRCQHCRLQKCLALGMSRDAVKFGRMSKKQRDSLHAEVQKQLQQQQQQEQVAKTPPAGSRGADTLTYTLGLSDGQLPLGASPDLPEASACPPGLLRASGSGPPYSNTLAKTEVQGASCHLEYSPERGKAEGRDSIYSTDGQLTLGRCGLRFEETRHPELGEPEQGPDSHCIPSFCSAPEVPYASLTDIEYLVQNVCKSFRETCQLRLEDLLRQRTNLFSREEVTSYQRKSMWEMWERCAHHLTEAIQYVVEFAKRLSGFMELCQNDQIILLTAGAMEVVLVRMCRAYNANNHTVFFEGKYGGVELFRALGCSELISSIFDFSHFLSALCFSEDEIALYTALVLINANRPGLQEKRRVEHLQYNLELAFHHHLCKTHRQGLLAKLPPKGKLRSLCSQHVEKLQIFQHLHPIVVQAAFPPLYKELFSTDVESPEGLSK

Row | Structure (SMILES) | Potency
1 | Cc1ccc(-n2c(C)cc(C(=O)COC(=O)c3cccnc3O)c2C)cc1 | 224 µM (active)
2 | O=C(Oc1c(Cl)cc(Cl)c2cccnc12)c1cccc([N+](=O)[O-])c1 | 200 µM (active)
3 | O=C(NC1CCCCCCC1)C1CCN(c2nc3ccccc3o2)CC1 | 631 µM (active)
4 | O=C(N/N=C(\c1ccccc1)c1cccnc1)c1cccc(F)c1 | 891 µM (active)
5 | COc1cccc2sc(Nc3nc(-c4ccccn4)cs3)nc12 | 355 µM (active)
